“And” between values parts separate entries of the source, which are not always exact repeats. Equal entries are not always repeated. Inconclusive results are not listed. More than one record can exist for a structure, and the calls need not agree. The source made the active and inactive calls. How the source made its calls, unless noted: active means hit-call score of the fitted dose curve at least 0.9, where 1 is the maximum; inactive means score below 0.9.
Experiments:
[1] = ATG_PBREM_CIS: Attagene CIS-FACTORIAL HepG2 Assay for human Phenobarbital-responsive Enhancer Module (PBREM) (AID 2282955); conditions: HepG2 PBREM cis-reporter, Attagene multiplexed transcription; actives raise or lower the signal
How it was run: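 Multiplexed cis-reporter readout in human hepatoma HepG2 cells; PBREM-regulated transcript quantified after 24 h exposure by fluorescent RT-PCR fragment analysis. Signal changes up or down fitted relative to DMSO.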

[2] = molecular target: Paired box protein Pax-6 (Homo sapiens) (UniProt P26367); experiment: ATG_Pax6_CIS: Attagene CIS-FACTORIAL HepG2 Assay for human Paired Box 6 (PAX6) (AID 2282956); conditions: HepG2 CIS-FACTORIAL PAX6 reporter transcription, RNA readout; actives raise or lower the signal
How it was run: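 Fluorescent RT-PCR products separated by capillary electrophoresis report PAX6-linked promoter mRNA in HepG2 cells 24 h post-dose. Curves fitted bidirectionally, DMSO as negative control.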

[3] = ATG_PXRE_CIS: Attagene CIS-FACTORIAL HepG2 Assay for human Pregnane X Receptor Element (PXRE) (AID 2282957); conditions: HepG2 Attagene CIS-FACTORIAL PXRE reporter, mRNA; actives raise or lower the signal
How it was run: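 Using HepG2 transfected with multiple reporter transcription units, endogenous factor-driven transcription was scored as reporter mRNA after 24 h exposure.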

[4] = ATG_PPRE_CIS: Attagene CIS-FACTORIAL HepG2 Assay for human Peroxisome Proliferator-activated Response Element (PPRE) (AID 2282958); conditions: HepG2 PPRE cis-element reporter, Attagene transcription factor profiling; actives raise or lower the signal
How it was run: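 DMSO served as negative control and baseline for bidirectional curve fitting. Signal came from PPRE-regulated reporter mRNA in HepG2 cells, measured 24 h post-dosing by RT-PCR, 6-FAM primer extension and capillary electrophoresis.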

[5] = ATG_RORE_CIS: Attagene CIS-FACTORIAL HepG2 Assay for human RAR-related Orphan Receptor Element (RORE) (AID 2282959); conditions: HepG2 Attagene cis-factorial RORE reporter, mRNA; actives raise or lower the signal
How it was run: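 Transfect HepG2 with MRTUs; treat 24 h; extract RNA; RT with oligo(dT); PCR with reporter-specific primers; 6-FAM primer extension; HpaI digest 2 h at 37 C; capillary electrophoresis. Fit vs DMSO, bidirectional.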

[6] = ATG_Sox_CIS: Attagene CIS-FACTORIAL HepG2 Assay for human SRY-box transcription factor (SOX) (AID 2282960); conditions: HepG2 Attagene cis-factorial SOX reporter, mRNA; actives raise or lower the signal
How it was run: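 Fluorescence-labelled cDNA fragments from reporter transcripts, sized by CE, give the signal. Cells: HepG2, transiently transfected with cis-regulated reporter units. Exposure 24 h; DMSO negative control; bidirectional curve fitting.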

[7] = molecular target: Transcription factor Sp1 (Homo sapiens) (UniProt P08047); experiment: ATG_Sp1_CIS: Attagene CIS-FACTORIAL HepG2 Assay for human Specificity Protein 1 (Sp1) (AID 2282961); conditions: HepG2 Sp1 cis-reporter transcription, actives raise or lower the signal
How it was run: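 Chemicals are dosed onto HepG2 cells transfected with multiple cis-promoter reporter constructs, and after 24 h reporter RNA is reverse-transcribed, PCR-amplified and resolved by capillary electrophoresis for fluorescence quantitation; activity is scored up or down against DMSO.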

[8] = ATG_SREBP_CIS: Attagene CIS-FACTORIAL HepG2 Assay for human Sterol Regulatory Element Binding (SREBP) (AID 2282962); conditions: HepG2 Attagene cis-factorial SREBP reporter, mRNA; actives raise or lower the signal
How it was run: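 Endogenous factor activity is measured in HepG2 through multiplexed reporter units under cis-element control. Following a 24 h incubation, reporter transcripts are reverse-transcribed, PCR-amplified and sized by capillary electrophoresis; activity is fitted in both directions relative to DMSO.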

[9] = molecular target: Signal transducer and activator of transcription 3 (Homo sapiens) (UniProt P40763); experiment: ATG_STAT3_CIS: Attagene CIS-FACTORIAL HepG2 Assay for human Signal Transducer and Activator of Transcription 3 (STAT3) (AID 2282963); conditions: HepG2, Attagene cis-factorial STAT3 reporter transcription; actives raise or lower the signal
How it was run: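 HepG2, MRTU-transfected, 24 h dosing. RNA → RT → PCR → FAM label → HpaI → CE. Bidirectional fit vs DMSO.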

[10] = ATG_TA_CIS: Attagene CIS-FACTORIAL HepG2 Assay for human TA Basal Promoter (AID 2282964); conditions: HepG2 Attagene CIS-factorial TA basal promoter reporter; actives raise or lower the signal
How it was run: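 Cis-factorial format in HepG2: reporters report endogenous factors, not chimeric Gal4 fusions. After 24 h treatment, reporter transcripts were measured by RT-PCR-capillary electrophoresis fluorescence, analysed bidirectionally versus DMSO.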

[11] = ATG_TCF_b_cat_CIS: Attagene CIS-FACTORIAL HepG2 Assay for human T-Cell-Factor with beta-catenin (TCF/b-cat) (AID 2282965); conditions: HepG2 TCF/beta-catenin cis-reporter transcription, actives raise or lower the signal
How it was run: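 Using capillary electrophoresis as the read-out, labelled reporter cDNA fragments from transiently transfected HepG2 were sized and quantified. Exposure lasted 24 hours; activity in either direction was referenced to DMSO.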

[12] = ATG_TAL_CIS: Attagene CIS-FACTORIAL HepG2 Assay for human TAL Basal Promoter (AID 2282966); conditions: HepG2 Attagene cis-factorial TAL promoter reporter; actives raise or lower the signal;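 further: background control endpoint measuring basal TAL promoter reporter mRNA not a specific factor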
How it was run: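 After 24 hours of chemical exposure, transfected HepG2 cells yielded RNA that was converted to 6-FAM-labelled, HpaI-digested reporter fragments for capillary electrophoresis. Values derive from bidirectional fitting against DMSO controls.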

[13] = ATG_TGFb_CIS: Attagene CIS-FACTORIAL HepG2 Assay for human Transforming Growth Factor (TGF) (AID 2282967); conditions: HepG2 Attagene CIS TGFb reporter, mRNA transcription; actives raise or lower the signal
How it was run: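 Multiplexed cis-reporter HepG2 system, 24 h treatment; mRNA induction read by fluorescence after RT-PCR and CE; DMSO negative control, bidirectional curve fitting.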

[14] = ATG_VDRE_CIS: Attagene CIS-FACTORIAL HepG2 Assay for human Vitamin D Receptor Element (VDRE) (AID 2282968); conditions: HepG2 VDRE cis-reporter transcription, actives raise or lower the signal
How it was run: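 Steps: transfect HepG2 with multiple reporter transcription units; dose chemicals 24 h; isolate RNA; RT-PCR; label with 6-FAM primer extension; HpaI digest; capillary electrophoresis. Curves fitted both directions against DMSO.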

[15] = molecular target: Nuclear receptor subfamily 1 group I member 3 (Homo sapiens) (UniProt Q14994); experiment: ATG_CAR_TRANS: Attagene TRANS-FACTORIAL HepG2 Assay for human Constitutive Androstane Receptor (CAR) (AID 2282969; active means hit-call score of the fitted dose curve at least 0.9, where 1 is the maximum;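 further: activators raise reporter mRNA above DMSO so AC50 marks induction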); conditions: HepG2 Attagene TRANS-FACTORIAL CAR reporter
How it was run: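 Steps: transient transfection of HepG2 with multiple GAL4-UAS reporter units; 24 h compound incubation; RNA isolation, RT-PCR, 6-FAM primer extension, HpaI digest; capillary electrophoresis. Gain-of-signal relative to DMSO negative control.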

[16] = molecular target: Estrogen receptor (Homo sapiens) (UniProt P03372); experiment: ATG_ERa_TRANS: Attagene TRANS-FACTORIAL HepG2 Assay for human Estrogen Receptor alpha (ERa) (AID 2282970; active means hit-call score of the fitted dose curve at least 0.9, where 1 is the maximum); conditions: HepG2 Attagene TRANS ERa GAL4 reporter, mRNA
How it was run: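 Liver-derived HepG2 cells expressing chimeric nuclear receptor-Gal4 proteins from transient transfection were exposed for 24 hours. Gain of reporter mRNA signal versus DMSO, read by capillary electrophoresis of FAM-labelled PCR products, was recorded.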

[17] = molecular target: X-box-binding protein 1 (Homo sapiens) (UniProt P17861); experiment: ATG_Xbp1_CIS: Attagene CIS-FACTORIAL HepG2 Assay for human X-box Binding Protein 1 (XBP1) (AID 2282972); conditions: HepG2 XBP1 cis-element reporter, Attagene multiplex; actives raise or lower the signal
How it was run: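 Multiplexed cis-reporter readout in transfected HepG2 liver cells. Exposure lasted 24 hours. Activity in either direction was fitted against DMSO as negative control and baseline.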

[18] = ATG_M_19_TRANS: Attagene TRANS-FACTORIAL HepG2 Assay for M19 Transcription Factor (Internal Marker) (AID 2282974; active means hit-call score of the fitted dose curve at least 0.9, where 1 is the maximum); conditions: HepG2 Attagene TRANS-FACTORIAL M19 internal marker reporter
How it was run: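 Multiplexed TRANS format: HepG2 liver cells bearing transient GAL4-UAS reporter units, chemical treatment 24 h, reporter transcripts quantified by RT-PCR plus capillary electrophoresis. DMSO defines baseline.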

[19] = molecular target: Steroid hormone receptor ERR1 (Homo sapiens) (UniProt P11474); experiment: ATG_ERRa_TRANS: Attagene TRANS-FACTORIAL HepG2 Assay for human Estrogen-Related Receptor alpha (ERRa) (AID 2282971; active means hit-call score of the fitted dose curve at least 0.9, where 1 is the maximum); conditions: HepG2 Attagene TRANS reporter, ERRa transactivation
How it was run: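 Reporter transcript induction was quantified by RT-PCR and capillary electrophoresis of FAM-labelled, HpaI-cut products after 24 h treatment of HepG2 cells carrying transiently transfected GAL4-UAS reporter units and an exogenous ERRa-Gal4 fusion; activity scored as increase over DMSO.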

[20] = ATG_GAL4_TRANS: Attagene TRANS-FACTORIAL HepG2 Assay for GAL4 (Internal Marker) (AID 2282976; active means hit-call score of the fitted dose curve at least 0.9, where 1 is the maximum); conditions: HepG2 Attagene TRANS GAL4 internal marker reporter
How it was run: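 First, HepG2 cells were transfected with reporter units under GAL4-UAS control. Next, they were treated with chemical for 24 h. Finally, RNA was reverse-transcribed, PCR-amplified, FAM-labelled and resolved by capillary electrophoresis, with induction scored against DMSO.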

Measured: AC50

Chain of Signal transducer and activator of transcription 3 (Homo sapiens) (P40763 whole entry, looked up): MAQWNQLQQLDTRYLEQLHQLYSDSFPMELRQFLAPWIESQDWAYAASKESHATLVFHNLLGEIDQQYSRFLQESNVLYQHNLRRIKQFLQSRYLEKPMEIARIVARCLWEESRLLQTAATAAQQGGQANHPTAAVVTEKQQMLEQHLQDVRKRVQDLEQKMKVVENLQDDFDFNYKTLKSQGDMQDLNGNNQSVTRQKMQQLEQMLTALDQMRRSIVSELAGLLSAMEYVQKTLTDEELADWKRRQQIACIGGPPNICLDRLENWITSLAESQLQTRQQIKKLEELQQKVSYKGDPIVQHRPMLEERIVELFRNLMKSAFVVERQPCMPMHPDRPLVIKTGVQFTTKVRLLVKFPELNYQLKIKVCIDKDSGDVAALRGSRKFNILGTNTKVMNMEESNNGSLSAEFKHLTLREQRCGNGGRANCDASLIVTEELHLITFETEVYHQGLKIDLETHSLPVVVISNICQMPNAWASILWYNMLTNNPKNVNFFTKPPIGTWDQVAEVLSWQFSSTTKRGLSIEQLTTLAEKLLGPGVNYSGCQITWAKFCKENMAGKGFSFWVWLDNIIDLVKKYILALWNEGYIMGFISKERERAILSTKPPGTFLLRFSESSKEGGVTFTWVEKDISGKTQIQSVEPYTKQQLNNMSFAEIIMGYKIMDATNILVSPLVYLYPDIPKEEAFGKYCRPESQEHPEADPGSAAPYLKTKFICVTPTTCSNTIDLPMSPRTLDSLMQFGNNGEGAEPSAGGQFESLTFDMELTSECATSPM
Chain of Steroid hormone receptor ERR1 (Homo sapiens) (P11474 whole entry, looked up, the tested form may be a part): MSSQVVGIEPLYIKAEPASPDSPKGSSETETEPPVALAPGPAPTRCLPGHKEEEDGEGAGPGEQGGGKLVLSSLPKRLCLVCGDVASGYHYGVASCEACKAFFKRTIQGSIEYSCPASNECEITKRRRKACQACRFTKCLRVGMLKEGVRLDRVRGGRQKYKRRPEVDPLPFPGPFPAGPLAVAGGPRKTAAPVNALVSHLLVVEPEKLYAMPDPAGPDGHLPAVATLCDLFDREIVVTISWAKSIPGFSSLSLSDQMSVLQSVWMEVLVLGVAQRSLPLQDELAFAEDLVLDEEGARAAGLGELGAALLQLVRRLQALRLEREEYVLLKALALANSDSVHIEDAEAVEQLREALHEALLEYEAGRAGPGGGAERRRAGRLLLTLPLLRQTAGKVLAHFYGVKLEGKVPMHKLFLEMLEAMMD
Chain of Estrogen receptor (Homo sapiens) (P03372 whole entry, looked up, the tested form may be a part): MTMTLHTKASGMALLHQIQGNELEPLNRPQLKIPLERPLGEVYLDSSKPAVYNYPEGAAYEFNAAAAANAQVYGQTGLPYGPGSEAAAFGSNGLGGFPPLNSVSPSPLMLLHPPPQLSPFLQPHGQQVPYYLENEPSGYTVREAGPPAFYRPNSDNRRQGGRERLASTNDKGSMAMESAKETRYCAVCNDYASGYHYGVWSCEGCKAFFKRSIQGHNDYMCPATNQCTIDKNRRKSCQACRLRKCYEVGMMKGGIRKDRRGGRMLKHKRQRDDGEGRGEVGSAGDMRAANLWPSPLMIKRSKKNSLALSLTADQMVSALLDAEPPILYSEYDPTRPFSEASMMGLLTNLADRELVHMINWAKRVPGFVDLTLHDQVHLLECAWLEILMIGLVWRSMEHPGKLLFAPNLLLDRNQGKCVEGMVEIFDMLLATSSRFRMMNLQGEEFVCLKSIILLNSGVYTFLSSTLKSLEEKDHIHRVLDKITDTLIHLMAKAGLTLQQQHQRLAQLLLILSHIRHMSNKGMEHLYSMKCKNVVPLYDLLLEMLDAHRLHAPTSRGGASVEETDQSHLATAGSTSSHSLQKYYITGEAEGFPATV
Chain of X-box-binding protein 1 (Homo sapiens) (P17861 whole entry, looked up): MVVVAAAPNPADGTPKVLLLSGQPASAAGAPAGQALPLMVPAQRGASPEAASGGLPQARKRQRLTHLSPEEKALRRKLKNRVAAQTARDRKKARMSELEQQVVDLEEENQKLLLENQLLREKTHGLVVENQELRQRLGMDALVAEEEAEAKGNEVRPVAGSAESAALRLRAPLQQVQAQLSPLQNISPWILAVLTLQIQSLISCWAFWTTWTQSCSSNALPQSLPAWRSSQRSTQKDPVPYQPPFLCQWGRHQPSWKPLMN
Chain of Nuclear receptor subfamily 1 group I member 3 (Homo sapiens) (Q14994 whole entry, looked up, the tested form may be a part): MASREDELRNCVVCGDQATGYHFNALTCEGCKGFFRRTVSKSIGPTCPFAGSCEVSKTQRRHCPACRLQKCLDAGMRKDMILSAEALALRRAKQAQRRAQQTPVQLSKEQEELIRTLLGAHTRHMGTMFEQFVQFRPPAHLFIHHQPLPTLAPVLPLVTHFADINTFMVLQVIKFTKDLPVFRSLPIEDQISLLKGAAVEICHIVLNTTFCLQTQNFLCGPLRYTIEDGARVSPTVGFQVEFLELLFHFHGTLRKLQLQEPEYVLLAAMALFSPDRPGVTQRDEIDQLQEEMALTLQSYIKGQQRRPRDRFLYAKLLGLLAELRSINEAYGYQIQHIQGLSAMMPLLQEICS
Chain of Transcription factor Sp1 (Homo sapiens) (P08047 whole entry, looked up): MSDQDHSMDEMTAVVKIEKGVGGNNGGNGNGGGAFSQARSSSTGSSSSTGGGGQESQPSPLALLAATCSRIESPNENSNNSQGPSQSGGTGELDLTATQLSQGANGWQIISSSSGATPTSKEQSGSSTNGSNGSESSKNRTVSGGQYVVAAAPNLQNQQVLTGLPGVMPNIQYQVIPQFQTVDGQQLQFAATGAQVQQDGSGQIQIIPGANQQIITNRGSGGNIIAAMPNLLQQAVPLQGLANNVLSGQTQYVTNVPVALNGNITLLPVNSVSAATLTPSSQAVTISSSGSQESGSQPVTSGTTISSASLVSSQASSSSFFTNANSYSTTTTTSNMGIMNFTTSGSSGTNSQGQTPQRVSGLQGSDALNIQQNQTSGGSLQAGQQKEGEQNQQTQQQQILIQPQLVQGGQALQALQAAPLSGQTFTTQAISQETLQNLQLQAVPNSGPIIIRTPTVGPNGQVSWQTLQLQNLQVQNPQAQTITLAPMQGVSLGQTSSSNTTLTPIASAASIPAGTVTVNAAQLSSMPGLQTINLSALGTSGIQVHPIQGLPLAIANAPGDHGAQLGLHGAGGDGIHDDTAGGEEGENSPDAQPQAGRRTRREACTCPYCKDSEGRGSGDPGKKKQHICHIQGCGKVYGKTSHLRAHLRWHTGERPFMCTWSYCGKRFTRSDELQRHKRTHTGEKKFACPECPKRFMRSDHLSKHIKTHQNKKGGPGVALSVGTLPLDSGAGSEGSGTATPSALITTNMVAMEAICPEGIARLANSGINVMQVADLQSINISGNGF
Chain of Paired box protein Pax-6 (Homo sapiens) (P26367 whole entry, looked up): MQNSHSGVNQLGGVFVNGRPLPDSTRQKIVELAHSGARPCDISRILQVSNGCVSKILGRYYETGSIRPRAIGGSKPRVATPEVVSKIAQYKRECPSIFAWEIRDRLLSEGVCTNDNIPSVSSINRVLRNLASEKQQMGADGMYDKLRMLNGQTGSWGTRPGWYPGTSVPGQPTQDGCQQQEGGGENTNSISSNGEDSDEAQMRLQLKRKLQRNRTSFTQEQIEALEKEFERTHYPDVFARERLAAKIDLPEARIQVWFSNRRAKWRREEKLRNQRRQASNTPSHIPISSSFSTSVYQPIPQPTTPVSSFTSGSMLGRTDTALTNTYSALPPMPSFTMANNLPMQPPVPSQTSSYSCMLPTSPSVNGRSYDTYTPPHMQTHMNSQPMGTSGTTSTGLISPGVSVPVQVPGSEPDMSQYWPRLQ

OCC(CO)(CO)CO
not listed: [19] | [20]
inactive: all other assays above

CC(C)c1nnc2ccc(-c3ocnc3-c3cc(F)ccc3F)cn12
active: [1] 83.4 µM | [3] 26.5 µM | [7] 125 µM | [14] 37.7 µM
not listed: [18] | [20]
inactive: all other assays above

Cc1cccc(O)c1C
inactive: [1] | [2] | [3] | [4] | [5] | [6] | [7] | [8] | [9] | [10] | [11] | [12] | [13] | [14] | [15] | [19] | [17] | [18] | [20]
active: [3] 31.1 µM | [16] 38.5 µM and 46 µM

OC(O)(C(F)C(O)(O)C(F)(F)F)C(F)(F)F
active: [4] 3.62 µM | [7] 64.6 µM and 96.6 µM | [8] 66.4 µM and 37.5 µM | [11] 3.07 µM | [12] 51.9 µM and 25.8 µM | [16] 194 µM | [17] 61.9 µM and 33 µM
inactive: [1] | [2] | [3] | [4] | [5] | [6] | [9] | [10] | [11] | [13] | [14] | [15] | [16] | [19] | [20]

OC(CCl)CCl
not listed: [19]
inactive: all other assays above

CC(C)CC(C)O (stereo unspecified)
not listed: [16] | [19]
inactive: all other assays above
